Only some compounds are listed: those with a hit (about 6.1% of all), similar ones and a draw of the others.
D1 potentiator – Potentiators of Human D1 Dopamine Receptor: qHTS | D(1A) dopamine receptor (Homo sapiens), P21728 | HEK293 TREx D1 cells, calcium flux, dopamine EC20 potentiation | potentiation, % at 10 µM | 360,000 tested, 0.036% active | AID 504651, 2011; in the data active means potentiation above about 30%; further: 0% is about no effect
Target sequence (P21728 whole entry, looked up): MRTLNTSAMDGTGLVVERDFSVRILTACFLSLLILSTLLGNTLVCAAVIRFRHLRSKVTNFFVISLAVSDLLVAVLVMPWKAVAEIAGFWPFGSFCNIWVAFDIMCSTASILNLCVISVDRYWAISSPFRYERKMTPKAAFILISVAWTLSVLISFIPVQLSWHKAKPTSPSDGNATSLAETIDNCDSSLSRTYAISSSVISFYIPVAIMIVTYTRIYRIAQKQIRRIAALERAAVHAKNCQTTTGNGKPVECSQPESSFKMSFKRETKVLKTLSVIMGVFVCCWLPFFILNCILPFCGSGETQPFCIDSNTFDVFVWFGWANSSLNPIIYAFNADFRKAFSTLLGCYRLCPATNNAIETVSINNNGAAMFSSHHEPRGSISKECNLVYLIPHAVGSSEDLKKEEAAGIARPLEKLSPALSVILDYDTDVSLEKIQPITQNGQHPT
D1 antagonist – Antagonist of Human D 1 Dopamine Receptor: qHTS; activity change, negative = inhibition, % at 10 µM; AID 504652, 2011; 360,000 tested, 3.2% active; HEK293 TREx D1 cells, calcium flux, dopamine EC80; stronger effect = lower value; in the data active means activity change below about -30%; further: on the % scale 0 is the no-effect control and ±100 the full control effect
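Tetracycline-induced HEK293 Trex D1 cells, force-coupled to calcium, dye-loaded; compounds added and read 180 s, then EC80 dopamine added and calcium flux tracked kinetically another 180 s.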
DRD3 antagonist – qHTS of D3 Dopamine Receptor Antagonist: qHTS; D(3) dopamine receptor (Homo sapiens), P35462; D3R cells, DiscoveRx beta-arrestin luminescence, antagonist mode; stronger effect = lower value; max response, negative = inhibition, %; 360,000 tested, 2.5% active; AID 652054, 2013; in the data active means max response below about -50%; further: on the % scale 0 is the no-effect control and ±100 the full control effect
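Cells expressing the human receptor were seeded at 1500 cells/well, incubated overnight at 37 degrees C in 5% CO2, then exposed to library compounds with dopamine controls for 90 minutes at 37 degrees C before luminescent detection.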
D1 ag – Allosteric Agonists of the Human D1 Dopamine Receptor: qHTS | HEK293 T-REx D1 cells, calcium flux, agonist mode | D(1A) dopamine receptor (Homo sapiens), P21728 | activation, % at 2 µM | 360,000 tested, 1% active; in the data active means activation above about 30%; further: 0% is about no effect
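Agonism was scored from calcium flux recorded over 180 s (1 read/s) after pintool compound addition, following a 10-cycle baseline. Cells were inducible force-coupled HEK293 TREx D1, plated overnight at 30 C and loaded with no-wash calcium dye.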
D3 ag – qHTS of D3 Dopamine Receptor Agonist: qHTS; D(3) dopamine receptor (Homo sapiens), P35462; D3R DiscoveRx beta-arrestin cells, luminescence, 90 min; max activation, %; 410,000 tested, 0.58% active; AID 652048, 2013; in the data active means max activation above about 30%; further: 0% is about no effect
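Agonist mode: compounds and dopamine controls were applied to plated cells for 90 min at 37 degrees C after an overnight attachment at 1500 cells/well. Luminescent read-out followed 30 - 60 minutes at room temperature with DiscoveRx detection reagent.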
ERG-DNA inh – qHTS for Small Molecule Inhibitors of the ERG Ets/DNA interaction | Transcriptional regulator ERG (Homo sapiens), P11308 | fluorescence polarization, His-ERG Ets domain / labelled DNA | Potency, µM (top dose mostly 76.9 µM), without a hit: at the top dose FP activity, negative = inhibition, actives largely listed as inhibitors | 370,000 tested, 0.028% active | AID 624246, 2012; active means well fitted inhibition curve with a large enough effect in the polarisation, with a control signal flat; the % refers to the polarisation;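 further: polarization taken with two DNA probes labelled with fluorescein and Texas red; potency means the concentration at half of the fitted maximal effect; % of control where 0% means no effect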
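His-tagged ERG Ets domain (1 uM in the protein solution; 300mM KCl, 50mM Tris-HCl, 1mM EDTA, 1mM DTT, pH 7.5) received compound, then a probe mix of 5 nM fluorescein-DNA and 100nM Texas-615-DNA. Fluorescence polarization was read for both dyes.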
An asterisk follows results filed as active; ? = inconclusive; . = no result shown.

SMILES	D1 potentiator	D1 antagonist	DRD3 antagonist	D1 ag	D3 ag	ERG-DNA inh
CCCOc1ccc(C(=O)NNC(=S)NC(=O)c2cc(-c3ccccc3)nc3ccccc23)cc1	0	-18	-55*	17	-7	6%
CN(C)CCCSc1nc2ccccc2s1	13	-4	-82*	8	-25	-7%
Cc1cc(C)cc(N(C(=O)c2csnn2)C(C(=O)NC(C)(C)C)c2ccncc2)c1 (stereo not given)	-1	2	11	3	-1	?
COc1ccc(C2C(C(=O)c3ccccc3)N3c4ccccc4C=CC3C2[N+](=O)[O-])cc1 (stereo not given)	-3	-6	-5	41*	6	19%
CN(C)/C=N/c1c(C#N)nnn1Cc1ccccc1	-8	1	8	2	1	-1%
CC1CCN(C(=O)Cn2cc(S(=O)(=O)CC(=O)N3CCOCC3)c3ccccc32)CC1	.	.	-9	.	-3	0%
O=C(COC(=O)c1cccc([N+](=O)[O-])c1)c1ccc2c(c1)OCO2	-4	-2	.	10	.	.
CN=Cc1sc2ccccc2c1O	5	5	8	0	0	.
Cc1cccc(NC(=O)[C@@H]2CCCN2C2=NS(=O)(=O)c3ccccc32)c1C	3	5	16	0	0	-5%
O=C(COC(=O)CSc1ccc([N+](=O)[O-])cc1)NCCc1ccccc1	-14	-34*	0	9	4	0%
COc1ccc(-c2noc(CN(C(=O)c3ccc(C)cc3C)C(C)C)n2)cc1	-2	-6	.	3	-8	6%
COc1ccc(N2CCN(C(=S)Nc3cccc(C)c3)CC2)cc1	-2	-41*	14	1	0	.
CC(C)(C)c1cc(NC(=O)c2ccc(OC3CCCC3)cc2)no1	-3	-2	9	7	35*	-2%
COC(=O)/C=C(\C)NC(=O)c1ccccc1Cl	-2	-1	30	4	2	3%
O=C(CSc1cccc(C(F)(F)F)c1)Nc1ccc(N2CCOCC2)cc1	.	.	-23	.	-2	.
Cc1cc(C)cc(C(=O)OCC(=O)Nc2cccc(S(=O)(=O)NC3=NCCCCC3)c2)c1	-5	-45*	-3	3	-4	.
COCCNC(=O)c1ccc(CSc2nc3ccccc3s2)cc1	-8	-34*	1	12	-1	-10%
COc1ccc(CN2CCC(CO)(CCOc3ccccc3)CC2)cc1C	-2	17	2	48*	-9	-2%
Cc1nn(C)cc1C=NCCOCc1ccccc1	-6	-32*	-13	1	2	8%
Cc1ccc(NCCCn2ccc(NC(=O)OCc3ccccc3)nc2=O)cc1C	.	.	4	.	12	10%
Cc1cccc(C(=O)NC(=S)NNC(=O)c2cccs2)c1	-5	-18	?	213*	-5	6%
O=C(Nc1ncc(S(=O)(=O)c2ccc([N+](=O)[O-])cc2)s1)c1cccc2ccccc12	9	-4	6	56*	8	4%
c1ccc(Cn2c(Nn3cnnc3)nc3ccccc32)cc1	-1	6	-15	5	-6	-16%
COc1ccc(N2CCN(C(=O)[C@H](C)NC(=O)c3ccccc3Cl)CC2)cc1	0	25	-7	0	-3	5%
CC(C)C(=O)Nc1ccc(NC(=O)c2ccc([N+](=O)[O-])cc2Cl)cc1	-4	-59*	-23	3	-2	-4%
SMILES	D1 potentiator	D1 antagonist	DRD3 antagonist	D1 ag	D3 ag	ERG-DNA inh
N#Cc1cc2c(nc1SCC(=O)Nc1sc3c(c1C#N)CCC3)CCCCC2	4	3	5	2	-9	5%
O=C(/C=C/c1ccccc1)NC1CCS(=O)(=O)C1 (stereo not given)	-1	-16	6	0	3	-7%
Cc1cc(C(=O)N2CCN(C(=O)c3ccco3)CC2)ccc1[N+](=O)[O-]	-6	-14	25	3	2	2%
Oc1ccc(N=Nc2n[nH]c(-c3ccccc3)n2)cc1	1	0	13	0	-5	-8%
CC1=CC(=C(C#N)c2nc3ccccc3s2)C=C(C)N1Cc1ccco1	-10	-9	-56*	44*	-18	.
O=C(Nc1ccccc1)c1cc(C2CCCCN2C(=O)OCc2ccccc2)on1 (stereo not given)	.	.	18	.	-11	.
Cc1cccc(NC(=O)CN2C(=O)N/C(=C/c3ccc(C)s3)C2=O)c1	-5	-7	18	53*	5	10%
NC(=NC(=O)c1ccc(OC(F)(F)F)cc1)c1ccc(C(F)(F)F)cn1	-1	7	14	6	6	11%
Cc1ccc(NC(=O)CC(=O)Nc2ccc(C)c(C)c2)cc1C	-5	-2	15	0	-12	29%
CC(C)CC(=O)NC(=S)Nc1nc(-c2cccc3ccccc23)cs1	5	18	-73*	1	-9	-3%
Cn1c(-c2ccc(F)cc2)cnc1NCc1ccc(F)cc1	-15	-1	?	19	-3	-10%
COc1ccccc1N(C)S(=O)(=O)c1ccc(C(=O)Nc2nccs2)cc1	-5	-66*	46	0	-5	6%
CCCCC(=O)N(C)c1c(CC)nc2c(OCCC3CCCCC3)cccn12	.	.	-71*	.	-28	.
COc1ccccc1C(=O)n1nc(-c2ccco2)nc1SC	-11	-34*	-6	2	0	-3%
O=S(=O)(c1ccccc1)N1CCCN(S(=O)(=O)c2ccccc2)CC1	4	-45*	4	14	6	-1%
CCOc1ccccc1NC(=O)c1nc(S(=O)(=O)Cc2ccccc2)ncc1Cl	-1	-18	-107*	1	-24	-9%
COc1cccc(-c2oc3c(c2C(=O)OCCN2CCCCC2)C(O)CCC3)c1 (stereo not given)	.	.	-55*	.	-12	.
CC(C)(C)c1ccccc1OCCN1CCCC1	-3	-1	-79*	4	-26	-5%

Screening data: PubChem BioAssay, National Center for Advancing Translational Sciences (NCATS)
